SARS PLpro yeast: qHTS of Yeast-based Assay for SARS-CoV PLP. S. cerevisiae expressing SARS-CoV PLpro, growth rescue. Potency, µM (top dose mostly 32.9 µM), without a hit: top-dose activity, positive = growth rescue, actives largely listed as activators. actives 0.19% (n = 330,000); calls by dose curve; further: potency means the concentration at half of the fitted maximal effect; 0% is about no effect; nearly all actives have a fitted effect of over 55% in size
Pf growth 96h: Primary qHTS for delayed death inhibitors of the malarial parasite plastid, 96 hour incubation; P. falciparum luciferase reporter growth, 96 h; Potency, µM (highest dose often 28.7 µM), inactives show at the top dose activity change, negative = inhibition, most hits filed as inhibitors; actives 6.9% (n = 320,000); AID 504834, 2011; further: potency means the concentration at half of the fitted maximal effect; on the % scale 0 is the no-effect control and ±100 the full control effect
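P. falciparum expressing integrated firefly luciferase, in erythrocytes at 2% hematocrit, 0.05% parasitemia, incubated with compounds 96 h at 37 C, 5% CO2. Growth inhibition read as loss of luminescence; two-generation exposure targets delayed-death apicoplast inhibitors.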
CHX counter: Cycloheximide Counterscreen for Small Molecule Inhibitors of Shiga Toxin; cell reporter, cycloheximide protein synthesis inhibition counterscreen; max response, %; actives 12% (n = 300,000); AID 2314, 2010; in the data active means max response mostly above about 13%, no sharp cut-off; inactive means mostly below about 14%; further: read at 38.3 µM for the half of the compounds with a filed dose; 0% is about no effect
Pf growth 48h: Primary qHTS for delayed death inhibitors of the malarial parasite plastid, 48 hour incubation; P. falciparum luciferase growth in erythrocytes, 48 h; Potency, µM (top dose mostly 28.7 µM), without a hit: at the top dose activity change, negative = inhibition, most hits filed as inhibitors; actives 5.9% (n = 310,000); AID 504832, 2011; further: potency means the concentration at half of the fitted maximal effect; on the % scale 0 is the no-effect control and ±100 the full control effect
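A one-generation exposure of luciferase-tagged malaria parasites in RPMI 1640/Albumax erythrocyte culture, 37 C and 5% CO2. Inhibition is inferred from decreased luminescence after adding detection reagent.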
NS1 function inh: qHTS Assay for Inhibitors of Influenza NS1 Protein Function; Potency, µM (doses to about 46.1 µM), for the others: top-dose activity, positive = more growth; actives 0.4% (n = 270,000); calls by dose curve; further: potency means the concentration at half of the fitted maximal effect; actives are rising curves; nearly all actives have a fitted effect of over 50% in size
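A cell-based growth assay was used: compounds that relieve NS1-induced slow growth of budding yeast raise OD600. Assay medium was yeast nitrogen base with ammonium sulphate and -URA supplement, pH 6.0, with 2% galactose.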
Shiga toxin inh: A qHTS for Small Molecule Inhibitors of Shiga Toxin; Vero cells, Shiga toxin protein synthesis inhibition reporter; inhibition, % at 38.7 µM; actives 9.2% (n = 290,000); AID 2315, 2010; in the data active means inhibition mostly above about 28%, no sharp cut-off; inactive means mostly below about 43%; further: 0% is about no effect
Starred values were filed as active, the others as inactive; ? = inconclusive; · = no result shown; [ ] = another dose, or the depositor's remark. Sampled rows, rich in hits. Any-hit rate of the full collection: about 21%. Unless noted, the call rests on the fitted dose curve; in most records, active means well fitted inhibition curve with a large enough effect; inconclusive means small, poorly fitted or top-dose-only effect, or another doubt; inactive means no such curve, though single readings can be large or run the other way.

SMILES	SARS PLpro yeast	Pf growth 96h	CHX counter	Pf growth 48h	NS1 function inh	Shiga toxin inh
COc1ccc(CC(=O)N/N=C(\C)c2cccs2)cc1	0.6%	-16.9%	11.0	3.6%	0.8%	14.6
Cc1c(F)cccc1NC(=O)c1ccc2c(c1)CCN2S(C)(=O)=O	2.2%	2.9%	8.9*	?	-9.4%	164.8*
O=C(NCC(c1ccco1)N1CCCCC1)c1cc2c(s1)CCCC2 (stereo not given)	5.6%	1.65µM*	·	8.28µM*	·	·
O=[N+]([O-])c1ccccc1N/N=C/c1ccccc1	-2.8%	?	35.1*	385.2%	19.4%	62.4*
CCC(=O)CCC(=O)c1ccc2ccccc2c1	8.7%	35.2%	55.1*	61.9%	3.3%	125.2*
CCN(CC)CCn1c(=S)[nH]c2cc(C(=O)NCc3ccccc3Cl)ccc2c1=O	3.9%	96.2%	-2.2	?	-5.9%	10.8
CCN1CCC2(CC1)Oc1c(OC)cccc1C1CC(c3cccnc3)=NN12 (stereo not given)	0.0%	42.4%	44.4*	30.2%	-2.6%	55.4*
COc1ccccc1OCCSc1nc2ccccc2n1CC(O)CO (stereo not given)	-2.2%	280.6%	12.9*	-4.5%	17.7%	25.1
O=C(N/N=C\c1ccccn1)C1COc2cc3ccccc3cc2O1 (stereo not given)	-28.6%	0.0%	7.9	?	-172.9%	4.5
O=C1Nc2cc(Cl)c(Cl)cc2N(O)N1c1ccc(Cl)c(Cl)c1	2.0%	59.8%	6.2	-1.2%	8.2%	30.7
COc1ccc(OC)c(/C=N/NC(=O)CNC(=O)c2ccc(S(=O)(=O)N3CCCC3)cc2)c1	-0.4%	4.15µM*	-2.5	26.6%	·	-7.6
COc1ccc(/C=C/C(=O)OCC(=O)NC2CC2)c(OC)c1	0.9%	·	·	·	·	·
NC(=O)CC(NC(=O)c1ccccc1)c1ccc(NCCOc2ccccc2)c([N+](=O)[O-])c1 (stereo not given)	0.6%	?	-1.1	?	-2.1%	-3.1
Cc1ccc(OC(C)C(=O)N2CCc3ccccc32)cc1 (stereo not given)	-1.2%	·	1.3	2.94µM*	4.5%	-34.0
O=C(Nc1ccccc1)c1ccncc1	·	62.1%	-3.1	-0.1%	-2.7%	-1.2
Cn1c(=O)c2c(O)cc(=O)n(-c3ccccc3)c2n(C)c1=O	2.9%	-5.5%	-2.0	22.4%	18.5%	-22.5
COc1ccc(C2=NN(c3ccc(C=O)cc3)C(c3ccccc3)C2)cc1 (stereo not given)	-1.7%	?	-3.6	?	?	19.8
CCCNC(=O)c1ccc2c(=O)c(O)c(-c3cccc(Br)c3)[nH]c2c1	?	?	-3.7	?	-2.9%	-6.3
CCc1ccc(NC(=S)Nc2cc(C(=O)O)ccc2N2CC3CC(C2)c2cccc(=O)n2C3)cc1 (stereo not given)	14.9%	97.3%	35.5	36.1%	·	70.0*
C/C=C(\C)C(=O)OC1C(C)=C2C(C1OC(=O)CCCCC)C(C)(OC(C)=O)CC(OC(=O)CCC)C1(O)C2OC(=O)C1(C)O (stereo not given)	0.6%	2.94µM*	-7.1	4.15µM*	0.5%	1.8
Cc1cc(C)c2c(n1)sc1c(=O)n(CC(=O)c3ccccc3)cnc12	4.5%	56.6%	19.3	48.7%	-2.0%	30.5
CCCCc1nc2cc(C(=O)NCc3nccn3CC)ccc2o1	2.6%	-19.9%	50.4*	34.8%	-3.3%	36.7*
Cc1cccc2cc(CNC3CCCC3)c(Cl)nc12	-0.1%	17.9%	8.0	8.6%	0.6%	11.0
COC(=O)CSc1nnc(CNC(=O)Cc2ccccc2)n1-c1ccccc1OC	-2.2%	61.6%	1.0	9.3%	-1.8%	-6.5
CCOc1ccccc1NC(=O)N1CCCC(c2nc3c(nnn3Cc3ccc(C)cc3)c(=O)[nH]2)C1 (stereo not given)	-3.9%	0.0%	-1.9	4.15µM*	-41.3%	15.0
O=C(COc1ccc(Cl)cc1)OCC(=O)c1ccc[nH]1	11.4%	18.6%	·	-12.7%	·	·
O=C(NC1CCCC1)c1ccc2c(c1)N(Cc1ccccc1)CCS2	7.0%	10.4µM*	-1.2	?	4.6%	-4.9

Screens (PubChem BioAssay)
